Shown are actives, neighbours in structure and some others; about 6.5% of the full set was active somewhere.
Marburg entry inh: Marburg virus entry inhibition | Marburg virus pseudotyped entry inhibition, cell reporter | Potency, µM (top dose mostly 37.8 µM), inactives show top-dose activity change, negative = inhibition, actives largely listed as inhibitors | hit rate 1.8% among 300,000 | AID 540276; calls by dose curve; tested in HEK293 cells; further: potency means the concentration at half of the fitted maximal effect
FMDV antiviral: antivirals against foot and mouth disease virus; FMDV antiviral cell-based qHTS; hit rate 1.2% among 410,000; Potency, µM (titrated, usually from 57.9 µM), for inactives: at the highest dose activity change, negative = inhibition, most hits filed as inhibitors; calls by dose curve; tested in HEK293T cells; further: read-out not given here; potency means the concentration at half of the fitted maximal effect; nearly all actives have a fitted effect of over 45% in size
Vaccinia mCherry: vaccinia inhibition (mCherry reporter). Vaccinia virus mCherry reporter infection, fluorescence. Potency, µM (top dose mostly 36.5 µM), without a hit: at the highest dose activity change, negative = inhibition, actives largely listed as inhibitors. hit rate 0.63% among 310,000. AID 720579; calls by dose curve; tested in A549 cells; further: potency means the concentration at half of the fitted maximal effect; nearly all actives have a fitted effect of over 35% in size
Lassa entry inh: Lassa virus entry inhibition | Lassa virus pseudotype entry inhibition, cell reporter | Potency, µM (doses to about 37.9 µM), inactives show at the highest dose activity change, negative = inhibition, usual class: inhibitors | hit rate 1.2% among 300,000 | AID 540256; calls by dose curve; tested in HEK293 cells; further: potency means the concentration at half of the fitted maximal effect; nearly all actives have a fitted effect of over 50% in size
HCMV inh: inhibitors of human cytomegalovirus; HFF cells, HCMV-luciferase reporter, 72 h; hits give low values; activity change, negative = inhibition, % at 57.5 µM; hit rate 4.5% among 410,000; in the data active means activity change below about -60%; inconclusive means no clear call, values can overlap the other calls; inactive means above about -39%
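Inhibition of viral replication was scored as loss of reporter luminescence in HFFs infected with HCMV-luciferase (MOI 1 PFU/cell) for 72 h; compounds tested at 2 doses, normalized to buffer and Salinomycin controls.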
Vaccinia Venus: inhibitors of vaccinia virus (Venus reporter); Vaccinia virus Venus reporter expression, fluorescence; Potency, µM (top dose mostly 36.5 µM), without a hit: at the highest dose activity change, negative = inhibition, most hits filed as inhibitors; hit rate 0.46% among 330,000; AID 720580; calls by dose curve; tested in A549 cells; further: potency means the concentration at half of the fitted maximal effect; nearly all actives have a fitted effect of over 30% in size
Numbers without * were called inactive; i = inactive; ? = inconclusive; . = no result given; [ ] = dose if it differs, or a comment. On the % scale 0 is the no-effect control and ±100 the full control effect.

SMILES	Marburg entry inh	FMDV antiviral	Vaccinia mCherry	Lassa entry inh	HCMV inh	Vaccinia Venus
COCCNc1nc(Oc2ccc(NC(C)=O)cc2)c2sc(-c3ccccc3)cc2n1	.	-18%	-14%	.	-16	?
CCc1ccc(NC(=O)CSc2nc3n[nH]c(C)c3c(=N)n2-c2ccc(C)cc2)cc1	.	-6%	?	-3%[46.1 µM]	-91*	?
CCCc1ccc(Oc2cn[nH]c2-c2ccc(O)cc2O)cc1	-20%	0%	.	?	-68*	.
COC(=O)c1[nH]c2cc(OC)ccc2c1NC(=O)CN1CCN(c2cccc(C)c2)C(C)C1 (centres undefined)	16µM*	?	?	?	-31	?
O=C(c1ccc2c(=O)n(CC3CCCO3)c(=S)[nH]c2c1)N1CCN(C(=O)c2ccco2)CC1 (centres undefined)	.	.	-24%	.	.	-16%
CCOC(=O)c1cnc(SCc2ccc(C(C)(C)C)cc2)nc1N	-3%	-27%	.	4.1µM*	-27	.
NC(=O)C(C(=O)/C=C/c1ccc(Cl)cc1)=C1SCCS1	.	?	.	.	-101*	.
CCOc1ccc(-c2ccc(NS(=O)(=O)c3ccc(C)cc3)cc2)nn1	.	29%	-9%	-1%[46.1 µM]	-10	-5%
COc1ccc(C(=O)/C=C2\Sc3ccccc3N2C)cc1	?	-5%	-25%	?	127	-8%
Cc1ccc(O[C@@H]2[C@H](O)CO[C@H]2C=CC#Cc2ccc(C(C)(C)C)cc2)cc1	-35%[14.2 µM]	.	.	?	.	.
Cc1ccccc1-c1nc(CS(=O)(=O)CC(=O)N2CCN(c3ccccc3)CC2)c(C)o1	-14%[46.1 µM]	?	-21%	-22%[46.1 µM]	-29	-18%
COc1cccc(C(=O)Nc2cccc(C(=O)N3CCOCC3)c2)c1	?	19%	.	2%	-66*	.
CCOC(=O)NN=C1C[C@@H](O)[C@@H](O)[C@@H]2[C@H]3C(=O)N(CC)C(=O)[C@@H]3CC[C@@H]12	8%[14.2 µM]	.	.	?	.	.
Cc1cc(C)cc(NC(=S)Nc2ccc(Cl)c(Cl)c2)c1	?	-16%	-20%	-4%[46.1 µM]	-68*	-8%
CC(=O)c1ccc(OCC(=O)N(C2CCCCC2)C2CCS(=O)(=O)C2)cc1 (centres undefined)	1%	-6%	i	-2%	-7	-18%
O=C(N/N=C/c1cc2ccccc2nc1Cl)[C@H]1C[C@@H]1c1ccccc1	?	-20%	i	0.37µM*	-39	-15%
Clc1ccccc1-c1nc(-c2ccccc2)n[nH]1	7%	27%	.	?	74	.
COc1ccc(O)c(O)c1/C=C1\[C@@H](C)CCC2C(C)(C)CCC[C@]12C (some centres undefined)	.	.	.	.	3	.
CCN(CC)CCN(Cc1cc2ccc(C)cc2[nH]c1=O)C(=S)Nc1ccccc1C(=O)OC	2µM*	-18%	?	?	-21	?
Cc1sc(NC(=O)c2ccco2)c(C(c2cccnc2)N2CCCC2)c1C (centres undefined)	?	2%	.	-26%	-62*	.
CCCCOCCCNC(=O)C[C@@H]1C[C@@]2(C(=O)OC)CC(C)(C)CC=C2N(Cc2ccc3c(c2)OCO3)C1=O	.	-19%	-19%	.	-15	?
CC(=O)c1ccc(S(=O)(=O)NCc2ccc(C(=O)N(C)CC(=O)Nc3cccc(F)c3)cc2)cc1	-25%	-19%	i	?	-9	-7%
COc1ccc(-c2nc(-c3ccccn3)no2)cc1	0.29µM*	7.9µM*	.	?	-94*	.
Cc1ccc(S(=O)(=O)Cc2ccccc2Cl)cc1	?	23%	?	?	-25	-22%
COc1ccccc1/C=C/C1=CC2(C)CC1(C)C(c1ccccc1OC)CC2=O (centres undefined)	-29%[14.2 µM]	.	.	.	.	.
COc1ccc(CC2SC(=Nc3ccc(F)cc3)NC2=O)cc1 (centres undefined)	-13%[46.1 µM]	12%	i	4.5µM*	-38	-1%
Cc1cc(/C=C2/NC(=O)NC2=O)c(C)n1-c1sc2c(c1C#N)CCCC2	?	-17%	?	4.5µM*	-73*	-20%
